# From PubChem BioAssay (EPA / NIEHS)
# Records with an inconclusive call do not appear. The source made the active and inactive calls. The calls were made as follows, unless noted: active = hit-call score of the fitted dose curve at least 0.9, where 1 is the maximum; inactive = score below 0.9.
# Columns and labels:
# [1] = target: Estrogen receptor (Homo sapiens) (UniProt P03372); assay: CCTE_Deisenroth_AIME_384WELL_LUC_Active: CCTE's 384-well Estrogen Receptor Transactivation Assay with AIME metabolic competence (ERTA luciferase; metabolism positive), Deisenroth Lab (AID 2284030; active = hit-call score of the fitted dose curve at least 0.9, where 1 is the maximum)
# Sequence of Estrogen receptor (Homo sapiens) (P03372 whole entry, looked up): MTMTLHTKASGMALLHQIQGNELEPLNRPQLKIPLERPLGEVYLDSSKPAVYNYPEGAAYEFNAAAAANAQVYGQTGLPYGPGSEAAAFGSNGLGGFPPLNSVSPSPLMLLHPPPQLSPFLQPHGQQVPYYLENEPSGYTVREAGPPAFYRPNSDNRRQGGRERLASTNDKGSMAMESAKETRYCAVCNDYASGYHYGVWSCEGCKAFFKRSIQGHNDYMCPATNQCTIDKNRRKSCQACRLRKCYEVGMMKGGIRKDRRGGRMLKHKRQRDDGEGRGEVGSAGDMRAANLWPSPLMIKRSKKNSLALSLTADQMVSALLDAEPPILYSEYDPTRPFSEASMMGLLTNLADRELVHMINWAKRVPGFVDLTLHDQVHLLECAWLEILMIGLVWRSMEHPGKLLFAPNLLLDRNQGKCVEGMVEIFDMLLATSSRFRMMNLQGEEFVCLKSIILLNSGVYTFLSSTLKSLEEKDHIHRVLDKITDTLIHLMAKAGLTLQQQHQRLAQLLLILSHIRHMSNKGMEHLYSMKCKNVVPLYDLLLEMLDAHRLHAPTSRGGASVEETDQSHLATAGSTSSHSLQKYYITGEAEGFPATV
# Procedure, shortened: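 Estrogenic luciferase signal in VM7Luc4E2 cells is measured at 24 hour, after chemicals have been preconditioned 2 hours with PB/BNF-induced rat hepatic S9 in alginate. Gain of signal is fitted relative to 17beta-estradiol, across 0.002 - 200 uM.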
# [2] = CCTE_Deisenroth_AIME_384WELL_CTox_Active: Cytotoxicity Assessment (CTOX) in CCTE's 384-well Estrogen Receptor Transactivation Assay with AIME metabolic competence (metabolism positive), Deisenroth Lab (AID 2284037; active = hit-call score of the fitted dose curve at least 0.9, where 1 is the maximum;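 also: chemicals first conditioned 2 h by alginate-bound induced rat liver S9 before cells; activity means signal loss indicating cell death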)
# Procedure, shortened: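 VM7Luc4E2 breast cells received medium pre-incubated 2 h with chemical over alginate microspheres holding induced male Sprague Dawley rat liver S9; viability read 24 h later by protease-substrate fluorescence. Loss of signal, bidirectional fit, 0.002–200 uM.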
# [3] = CCTE_Deisenroth_AIME_384WELL_CTox_Inactive: Cytotoxicity Assessment (CTOX) in CCTE's 384-well Estrogen Receptor Transactivation Assay without AIME metabolic competence (metabolism negative), Deisenroth Lab (AID 2284039; active = hit-call score of the fitted dose curve at least 0.9, where 1 is the maximum;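 also: cell viability via live-cell protease substrate cleaved to fluorescent probe; cells exposed 24 h to medium preincubated 2 h with alginate-water beads without S9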)
# Procedure, shortened: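 Metabolism-negative arm: chemicals (10-point, 0.002 - 200 uM) preincubated 2 h with alginate-water lids, medium moved onto VM7Luc4E2 cells for 24 h. Fluorescent live-cell protease readout; bidirectional curve fit.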
# [4] = target: Estrogen receptor (Homo sapiens) (UniProt P03372); assay: CCTE_Deisenroth_AIME_384WELL_LUC_Shift: CCTE's 384-well Estrogen Receptor Transactivation Assay with AIME metabolic competence data shift (ERTA luciferase; difference in metabolism positive and negative), Deisenroth Lab (AID 2284041);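 also: shift is response with S9 minus without S9 so positive means metabolism raised ER signal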
# Procedure, shortened: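 Here, parent compounds undergo 2 h phase I metabolism by PB/BNF-induced rat S9 before 24 h transactivation in VM7Luc4E2 cells; the curve models S9-positive minus S9-negative response over a 10-point series.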
# [5] = target: Estrogen receptor (Homo sapiens) (UniProt P03372); assay: CCTE_Deisenroth_AIME_384WELL_LUC_Inactive: CCTE's 384-well Estrogen Receptor Transactivation Assay without AIME metabolic competence (ERTA luciferase; metabolism negative), Deisenroth Lab (AID 2284038; active = hit-call score of the fitted dose curve at least 0.9, where 1 is the maximum;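 also: hits raise estrogen receptor luciferase signal so potencies reflect agonists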)
# Procedure, shortened: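 VM7Luc4E2 ER transactivation, luciferase bioluminescence after 24 h, using medium pre-incubated 2 h with S9-free alginate microspheres. Concentrations 0.002–200 uM; gain of signal fitted relative to 17beta-estradiol.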
# [6] = CCTE_Shafer_MEA_dev_firing_rate_mean: CCTE's Neural Network Formation Assay for Mean Firing Rate, Shafer Lab (AID 2284031)
# Procedure, shortened: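 Steps: seed rat cortical cells (1.5 x 10^5/well) with laminin on PEI-coated MEA; dose day 0; record DIV 5/7/9/12, full media and compound exchange after DIV 5 and 9 recordings; compute well-mean firing rate AUC.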
# [7] = CCTE_Shafer_MEA_dev_per_burst_spike_percent: CCTE's Neural Network Formation Assay for Percent of Spikes in a Burst, Shafer Lab (AID 2284032);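 as to AC50: fitted as a decrease in burst spike percentage below DMSO baseline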
# Procedure, shortened: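 Value is trapezoidal AUC over recordings on days 5, 7, 9 and 12 of the well-mean fraction of spikes falling in single-electrode bursts; rat cortical cultures exposed continuously from plating, treatment renewed DIV 5 and 9, fitted downward against DMSO.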
# [8] = CCTE_Shafer_MEA_dev_burst_rate: CCTE's Neural Network Formation Assay for Burst Rate, Shafer Lab (AID 2284042)
# Procedure, shortened: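 Cells plated, treated day 0; recorded DIV 5, 7, 9, 12; fed and re-treated DIV 5, 9. Endpoint: bursts per recording time, active-electrode well mean, trapezoidal AUC, fitted in decreasing direction against DMSO baseline.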
# [9] = CCTE_Shafer_MEA_dev_bursting_electrodes_number: CCTE's Neural Network Formation Assay for Number of Bursting Electrodes, Shafer Lab (AID 2284043; active = hit-call score of the fitted dose curve at least 0.9, where 1 is the maximum;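 as to AC50: potency is for loss of bursting electrodes relative to DMSO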)
# Procedure, shortened: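 Counted: electrodes with burst rate ≥1 per 2 min in each well. Cells: primary rat cortex, 1.5 x 10^5/well, on 16-electrode MEA wells. Exposure: DIV 0–12, compound renewed DIV 5 and 9. Recording days 5, 7, 9, 12; AUC vs DMSO baseline.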
# [10] = CCTE_Shafer_MEA_dev_per_burst_interspike_interval: CCTE's Neural Network Formation Assay for Burst Interspike Interval, Shafer Lab (AID 2284044)
# Procedure, shortened: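 Spontaneous activity of maturing rat cortical networks is recorded on DIV 5, 7, 9 and 12 under chronic compound exposure beginning at plating. Endpoint: burst interspike interval well-mean, collapsed into trapezoidal AUC and fitted in the negative direction relative to DMSO.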
# [11] = CCTE_Shafer_MEA_dev_burst_duration_mean: CCTE's Neural Network Formation Assay for Mean Burst Duration, Shafer Lab (AID 2284045)
# Procedure, shortened: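 Network-formation assay in primary rat cortical neurons; treatment spans twelve days of development. Mean burst duration per well is integrated by trapezoidal AUC and fitted in the loss-of-signal direction against DMSO baseline.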
# [12] = CCTE_Shafer_MEA_dev_interburst_interval_mean: CCTE's Neural Network Formation Assay for Mean Interburst Interval, Shafer Lab (AID 2284046);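 also: well-mean interburst interval of bursting electrodes as AUC over four recording days; curve fitted for decrease in interburst interval relative to DMSO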
# Procedure, shortened: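 Developing rat cortical networks on 48-well MEAs receive compound from the day of plating. Burst intervals from each active electrode are averaged per well, and AUC over the recording days is fitted in the negative direction against DMSO.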
# [13] = CCTE_Shafer_MEA_dev_inter_network_spike_interval_mean: CCTE's Neural Network Formation Assay for Mean Inter-network Spike Interval, Shafer Lab (AID 2284047);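 as to AC50: potency for a decrease in mean inter-network spike interval below DMSO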
# Procedure, shortened: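 Rat cortical cultures, 1.5 x 10^5 cells/well on 48-well MEA plates; continuous exposure days 0–12, medium and compound refreshed DIV 5, 9. Mean time between consecutive network-spike peaks; AUC across DIV 5/7/9/12; DMSO baseline, negative fitting direction.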
# [14] = CCTE_Shafer_MEA_dev_network_spike_number: CCTE's Neural Network Formation Assay for Number of Network Spikes, Shafer Lab (AID 2284048);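 also: synchronized bursts across electrodes counted on days 5 7 9 12 and integrated as AUC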
# Procedure, shortened: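 Extracellular recordings from 16-electrode wells track network formation in rat cortical cultures under continuous treatment from plating. The endpoint is network spike number, expressed as AUC across DIV 5–12 relative to DMSO vehicle.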
# [15] = CCTE_Shafer_MEA_dev_network_spike_peak: CCTE's Neural Network Formation Assay for Mean Number of Electrodes in Network Spike, Shafer Lab (AID 2284049);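 as to AC50: fitted for loss of signal meaning fewer electrodes in network spikes than DMSO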
# Procedure, shortened: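 Continuous 12-day exposure of rat cortical cultures, starting at plating, on MEA plates. Endpoint: electrodes participating in network-spike peaks, AUC across DIV 5–12, DMSO as negative control.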
# [16] = test system: DIO2 (gene 1734); assay: CCTE_GLTED_hDIO2: CCTE's human Deiodinase 2 (DIO2) Inhibition Assay, Great Lakes Toxicology and Ecology Division (GLTED) Lab (AID 2284050; active = hit-call score of the fitted dose curve at least 0.9, where 1 is the maximum)
# Procedure, shortened: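 Inhibition is judged by reduced iodide release: uninhibited human DIO2 frees iodide from substrate over 3 h, measured afterward by Sandell-Kolthoff colorimetry. Iodinated chemicals or nitrite, iron and thiocyanate may interfere.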
# [17] = CCTE_Shafer_MEA_dev_spike_duration_mean: CCTE's Neural Network Formation Assay for Mean Spike Duration, Shafer Lab (AID 2284051);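 also: mean network spike duration pooled as area under curve over DIV 5 to 12 recordings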;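 as to AC50: potency for a decrease in mean network spike duration versus DMSO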
# Procedure, shortened: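 Readout is the average length of network spikes, clustered firing across electrodes, summed over DIV 5, 7, 9 and 12 as area under the curve. Neurons from rat cortex developed networks on MEA plates under continuous 12-day exposure.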
# [18] = CCTE_Shafer_MEA_dev_network_spike_duration_std: CCTE's Neural Network Formation Assay for Standard Deviation of Network Spike Duration, Shafer Lab (AID 2284052);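 also: area under curve of spike duration SD across recording days 5 to 12; hits are decreases in network spike duration SD versus DMSO vehicle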
# Procedure, shortened: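 Read-out is the trapezoidal area-under-the-curve across recordings made on days 5, 7, 9 and 12, fitted in the negative direction against DMSO baseline. Neurons were primary rat cortical cells treated from day 0, with treatment renewed at each feed.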
# [19] = CCTE_Deisenroth_AIME_96WELL_CTox_Active: Cytotoxicity Assessment (CTOX) in CCTE's 96-well Estrogen Receptor Transactivation Assay with AIME metabolic competence (metabolism positive), Deisenroth Lab (AID 2284028; active = hit-call score of the fitted dose curve at least 0.9, where 1 is the maximum)
# Procedure, shortened: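 Cytotoxicity in VM7Luc4E2 breast cells after 24 h exposure to medium from a 2 h metabolic pre-incubation with induced rat hepatic S9 in alginate microspheres; fluorescent live-cell protease readout, 10-point series 0.002–200 uM, n=4.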
# [20] = CCTE_Deisenroth_AIME_96WELL_CTox_Inactive: Cytotoxicity Assessment (CTOX) in CCTE's 96-well Estrogen Receptor Transactivation Assay without AIME metabolic competence (metabolism negative), Deisenroth Lab (AID 2284029; active = hit-call score of the fitted dose curve at least 0.9, where 1 is the maximum)
# Procedure, shortened: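 Metabolism-negative mode: alginate-water lids without rat S9, 2 h pre-incubation of 10-point series (0.002 - 200 uM). Conditioned medium on VM7Luc4E2 cells 24 h; loss of fluorescent live-cell protease signal marks cytotoxicity.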
compound,measurement,setting,value
COc1ccc2sc(C(=O)Nc3nnn[nH]3)c(OC(C)C)c2c1,outcome,[1],inactive
same,AC50,[2],45 µM (active)
same,outcome,[3],inactive
same,outcome,[4],inactive
O=c1n(CC2CO2)c(=O)n(CC2CO2)c(=O)n1CC1CO1 (stereo not drawn),outcome,[1],inactive
same,AC50,[2],136 µM (active)
same,outcome,[5],inactive
same,AC50,[3],100 µM (active)
CCCC(=O)OCC,outcome,[1],inactive
same,outcome,[5],inactive
same,outcome,[4],inactive
Nc1ccc(Nc2ccccc2)cc1,AC50,[1],114 µM (active)
same,outcome,[2],inactive
same,outcome,[5],inactive
same,AC50,[3],74.6 µM (active)
same,outcome,[4],inactive
Cc1ccc(N)cc1O,outcome,[1],inactive
same,outcome,[5],inactive
same,outcome,[3],inactive
same,outcome,[4],inactive
CCC(C)(C)C(=O)O[C@H]1C[C@@H](C)C=C2C=C[C@H](C)[C@H](CC[C@@H]3C[C@@H](O)CC(=O)O3)[C@H]21,outcome,[6],inactive
same,AC50,[7],2.74 µM (active)
same,outcome,[8],inactive
same,AC50,[9],1.06 µM (active)
same,outcome,[10],inactive
same,outcome,[11],inactive
same,AC50,[12],0.887 µM (active)
same,AC50,[13],0.506 µM (active)
same,outcome,[14],inactive
same,AC50,[15],0.688 µM (active)
same,AC50,[16],64.5 µM (active)
same,AC50,[17],1.03 µM (active)
same,outcome,[18],inactive
Cn1c(=O)cc(Oc2ccc(F)cc2F)c2cnc(NCC(C)(C)O)nc21,outcome,[1],inactive
same,outcome,[2],inactive
same,outcome,[5],inactive
same,outcome,[3],inactive
same,AC50,[4],79.3 µM (active)
O=P(OC(CCl)CCl)(OC(CCl)CCl)OC(CCl)CCl,outcome,[6],inactive
same,outcome,[7],inactive
same,outcome,[8],inactive
same,outcome,[9],inactive
same,outcome,[10],inactive
same,outcome,[11],inactive
same,outcome,[12],inactive
same,outcome,[13],inactive
same,outcome,[14],inactive
same,AC50,[15],2.98 µM (active)
same,outcome,[17],inactive
same,outcome,[18],inactive
CC[C@H]1OC(=O)[C@H](C)[C@@H](O[C@H]2C[C@@](C)(OC)[C@@H](O)[C@H](C)O2)[C@H](C)[C@@H](O[C@@H]2O[C@H](C)C[C@H](N(C)C)[C@H]2O)[C@](C)(O)C[C@@H](C)C(=O)[C@H](C)[C@@H](O)[C@]1(C)O,outcome,[6],inactive
same,outcome,[7],inactive
same,outcome,[8],inactive
same,outcome,[9],inactive
same,outcome,[10],inactive
same,outcome,[11],inactive
same,outcome,[12],inactive
same,outcome,[13],inactive
same,outcome,[14],inactive
same,outcome,[15],inactive
same,outcome,[17],inactive
same,outcome,[18],inactive
Cn1c(=O)c2c(ncn2C)n(C)c1=O,outcome,[19],inactive
same,outcome,[20],inactive
same,outcome,[6],inactive
same,outcome,[7],inactive
same,outcome,[2],inactive
same,outcome,[3],inactive
same,outcome,[8],inactive
same,outcome,[9],inactive
same,outcome,[10],inactive
same,outcome,[11],inactive
same,outcome,[12],inactive
same,outcome,[13],inactive
same,outcome,[14],inactive
same,outcome,[15],inactive
same,outcome,[17],inactive
same,outcome,[18],inactive
